Data from PubChem BioAssay (EPA / NIEHS).
Results filed as inconclusive are left out. Active and inactive are the calls of the source. The calls were made as follows: active = hit-call score of the fitted dose curve at least 0.9, where 1 is the maximum; inconclusive = response in the unintended direction; inactive = score below 0.9.

Target: Cellular tumor antigen p53 (Homo sapiens) (UniProt P04637)
Experiment: TOX21_p53_BLA_p5_ratio: Tox21 HCT-116 p53 Agonism Beta-lactamase Assay, Ratio, Phase 5 (AID 2283599)
How it was run: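 HCT-116 cells carrying a p53-inducible beta-lactamase reporter were seeded at 4000 cells/well and dosed after 5 h with compound in DMSO (217-fold dilution). After 16 h at 37C, CCF4-AM substrate was added for 2 h, and the 460/530 nm emission ratio was scored as gain-of-signal versus DMSO.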

Sequence of Cellular tumor antigen p53 (Homo sapiens) (P04637 whole entry, looked up): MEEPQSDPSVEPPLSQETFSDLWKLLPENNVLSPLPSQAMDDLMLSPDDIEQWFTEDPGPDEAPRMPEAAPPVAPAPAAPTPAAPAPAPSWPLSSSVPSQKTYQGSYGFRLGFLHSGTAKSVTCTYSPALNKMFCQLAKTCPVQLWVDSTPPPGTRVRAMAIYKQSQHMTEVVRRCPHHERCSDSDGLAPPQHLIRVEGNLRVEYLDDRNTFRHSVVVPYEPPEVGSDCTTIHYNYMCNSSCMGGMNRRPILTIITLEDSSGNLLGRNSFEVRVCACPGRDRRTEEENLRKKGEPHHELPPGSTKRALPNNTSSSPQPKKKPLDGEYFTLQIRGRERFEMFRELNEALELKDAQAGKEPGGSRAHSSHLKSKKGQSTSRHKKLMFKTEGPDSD

Row | Compound | outcome
1 | COc1ccc(C(C)=O)cc1 | inactive
2 | CC(=O)CCc1ccc(O)cc1 | inactive
3 | [O-]/[N+](=N\O)c1ccccc1 | inactive
4 | CC(CO)c1ccccc1 (centres undefined) | inactive
5 | CC(C)(CO)CO | inactive
6 | CC(C)(O)CCc1ccccc1 | inactive
7 | C=CC(=O)OCCCCCC | inactive
8 | C=CC(C)CCCC(C)(C)O (centres undefined) | inactive
9 | NCCCOCCOCCOCCCN | inactive
10 | CCCCCCCCCCOC(=O)c1ccccc1C(=O)OCCCCCCCC | inactive
11 | COC(=O)c1cccc(C(=O)OC)c1 | inactive
12 | CCCCN(CCCC)CCCCCCN(CCCC)CCCC | inactive
13 | CCOc1ccc(NC(C)=O)cc1 | inactive
14 | CCCCCCCCCCCCN1CCOCC1 | inactive
15 | O=C(O)c1ccco1 | inactive
16 | OCCCO | inactive
17 | CC(C)C(=O)c1ccccc1 | inactive
18 | CC/C=C\CCCCO | inactive
19 | CCC(C)(C)C1CCC(=O)CC1 | inactive
20 | CC1(C)CC(=O)CC(C)(C)N1 | inactive
21 | CC(C)(O)C(=O)c1ccc(OCCO)cc1 | inactive
22 | CC(=O)C1=C(C)[C@@H]2C[C@@]3(C1)[C@H](C)CC[C@H]3C2(C)C | inactive
23 | NCCN1CCNCC1 | inactive
24 | CCCO | inactive
25 | C=C(C)C(=O)OCCC(C)OC(=O)C(=C)C (centres undefined) | inactive
26 | CC(=O)Oc1c(C)c(C)c2c(c1C)CC[C@@](C)(CCC[C@H](C)CCC[C@H](C)CCCC(C)C)O2 | inactive
27 | C/C=C(\C)C(=O)OC/C=C(\C)CCC=C(C)C | inactive
28 | CC(=O)CC(C)(C)C1CCCCC1 | inactive
29 | CCCc1ccc(N)cc1 | inactive
